Compound activity: PubChem BioAssay, National Center for Advancing Translational Sciences (NCATS)
SmPrx2 inh: inhibitors of Schistosoma mansoni peroxiredoxin 2 | S. mansoni Prx2 activity coupled to TGR/GSH (TGR is thioredoxin glutathione reductase), NADPH fluorescence loss, qHTS | Potency, µM | 0.07% of 65,000 active
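Activity is read as the drop in NADPH fluorescence (365/450 nm), recorded every 30 sec for 8 min after H2O2 addition. Prx2 is coupled to TGR-driven NADPH oxidation through glutathione, in phosphate buffer pH 7.4.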
Anthrax LT inh: anthrax lethal toxin internalization inhibition | 0.67% of 70,000 active | Potency, µM (highest dose often 40 µM), inactives show top-dose activity change, negative = inhibition, hits mostly inhibitors | Cells, anthrax lethal toxin internalization, FRET ratio (460/530); further: on the % scale 0 is the no-effect control and ±100 the full control effect; nearly all actives have a fitted effect of over 50% in size
AmpC det inh: AmpC beta-lactamase inhibition, detergent assay; P00811; purified AmpC, nitrocefin hydrolysis with detergent; Potency, µM (highest dose often 28.7 µM), for inactives: top-dose activity change, negative = inhibition; 0.09% of 71,000 active; AID 584; active means well fitted curve in the direction sought with a large enough effect; inconclusive means small, poorly fitted or top-dose-only effect; further: on the % scale 0 is the no-effect control and ±100 the full control effect
Target sequence (P00811 whole entry, looked up): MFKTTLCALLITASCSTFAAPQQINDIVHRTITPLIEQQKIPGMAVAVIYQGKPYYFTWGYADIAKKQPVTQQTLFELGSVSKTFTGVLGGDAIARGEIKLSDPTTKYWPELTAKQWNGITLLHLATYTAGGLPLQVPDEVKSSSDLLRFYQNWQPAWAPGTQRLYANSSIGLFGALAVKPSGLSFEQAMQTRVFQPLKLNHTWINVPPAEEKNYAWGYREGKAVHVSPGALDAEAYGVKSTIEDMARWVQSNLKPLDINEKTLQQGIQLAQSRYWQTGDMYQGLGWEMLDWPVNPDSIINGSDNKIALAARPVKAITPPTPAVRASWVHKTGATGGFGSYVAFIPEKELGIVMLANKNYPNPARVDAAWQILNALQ
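E. coli AmpC (5.3 nM) in 20 mM phosphate pH 7.0 with 0.01% Triton X-100, preincubated 15 min RT with compound; nitrocefin (2 uL of 800 uM stock) hydrolysis followed by 480 nm absorbance every 20 s over 4 min.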
AmpC inh no det: inhibitors of E. coli AmpC beta-lactamase without detergent; P00811; AmpC nitrocefin hydrolysis, absorbance 480 nm, no detergent; Potency, µM (doses to about 28.7 µM), for the others: at the highest dose activity change, negative = inhibition; 1.8% of 71,000 active; AID 585; further: % of control where 0% means no effect
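AmpC, 20 mM phosphate pH 7.0; 15 min cpd preinc, RT; start with nitrocefin (800 uM stock); A480 kinetic read, 20 s intervals, 4 min. No-enzyme wells = negative control.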
Active calls of the source: *; ? = inconclusive; . = not tested or not shown; [ ] = dose if it differs, or a comment. Only some compounds are listed: those with a hit (about 2.4% of all), similar ones and a draw of the others. Unless noted, the call rests on the fitted dose curve. Potency means the concentration at half of the fitted maximal effect.

SMILES	SmPrx2 inh	Anthrax LT inh	AmpC det inh	AmpC inh no det
COc1ccc(Oc2ncc3nc(-c4ccc(F)cc4)c(=O)n(Cc4cccs4)c3n2)cc1	>57	?	-1.7%	7.2%
CCN1C(=O)[C@H]2[C@H]3[C@H](O)[C@H](O)C/C(=N/O[C@@H](C)c4cn([C@H](CO)Cc5ccccc5)nn4)[C@@H]3CC[C@@H]2C1=O	.	4.2%[8 µM]	.	.
Cc1cc(=O)oc2cc(OCC#N)ccc12	>57	-5.5%	9.4%	3.98µM*[single pt active]
Cc1ccc(OCC(O)CN2CCN(CC(O)COc3ccc(C)cc3)CC2)cc1 (configuration not stated)	>57	7.8%	1.5%	103.3%
c1ccc2c(c1)c1c3n2CCNC3CCC1 (configuration not stated)	>57	?	-3.5%	10.7%
Cc1ccc(-n2nnc3ccccc3c2=O)cc1C	.	12.6µM*	-2.8%	18.5%
CC(C)OC(=O)c1nnc(Cc2ccc(F)cc2)o1	>57	-0.1%	12.8%	8.7%
O=C(N[C@@H](Cc1ccccc1)C(=O)CCl)OCc1ccccc1	>57	15.8µM*	-4.8%	-2.2%
O=C(O)C1CC2(C1)CC(C(=O)O)C2 (configuration not stated)	>11.4	-2.4%[8 µM]	0.4%[5.75 µM]	-6.3%[5.75 µM]
c1cc2c3c(c1)c1c(n3CCNC2)CCCC1	>25.6	?	15.8µM*	?
COc1ccc(NC(=O)c2cc(CC(C)C)on2)cc1OC	>57	-5.2%	12.1%	3.98µM*[single pt active]
Cc1cc(NC(=O)C2CCCN(S(=O)(=O)c3c(C)noc3C)C2)no1 (configuration not stated)	>57	-4.9%	12.9%	3.98µM*[single pt active]
CC(C)(C)C(=O)COC(=O)c1cccc(NC(=O)c2ccco2)c1	>57	-9.8%	-5.8%	10.2%
CCOC(=O)C1CCCN(c2c(N3CCc4ccccc4C3)c(=O)c2=O)C1 (configuration not stated)	>57	17.9%	12.2%	3.98µM*[single pt active]
N#C/C(C(=O)c1ccccc1)=C1/SC=C(N)N1c1ccccc1	>57	-29.2%	11.0%	12.6µM*
CCOC(=O)N1CCN(C(=O)C2CCCN(S(=O)(=O)c3cccnc3)C2)CC1 (configuration not stated)	>57	1.3%	13.8%	3.98µM*[single pt active]
CCCc1cc(C(=O)Nc2ccc(C)cc2)no1	>57	?	16.3%	3.98µM*[single pt active]
C[C@@H](CCCCC(=O)Nc1ccc(C(F)(F)F)cc1)NCCc1cnc[nH]1	>57	-8.2%	-0.5%	0.1%
COC(=O)CN(c1ccc(C(C)C)cc1)S(=O)(=O)c1c(C)[nH]c(=O)[nH]c1=O	>57	-12.1%	13.8%	3.98µM*[single pt active]
c1ccc(CCN2CCCCCC2)nc1	>57	10.5%[8 µM]	-2.3%[5.75 µM]	-7.5%[5.75 µM]
CCCCCCCCCCCCC(=O)N1CCCC[C@H]1CNC(=O)[C@@H](N)CCCCN	>57	?	-4.0%	184.2%
CC(C)CCOc1cccc(C2c3c(oc4ccccc4c3=O)C(=O)N2CCCN2CCOCC2)c1 (configuration not stated)	>57	-19.7%	14.5%	114.9%
Cc1cc(=O)oc2c1ccc1oc(/C(=N/O)c3ccccc3)c(C)c12	.	10µM*	0.9%	-11.2%
CC(C)C[C@H](N)c1nnc(S(=O)(=O)Cc2ccc(F)cc2)o1	>57	?	2.51µM*	2.51µM*
CCOC(=O)c1cc2sccc2n1CC(=O)N1c2ccccc2CC1C (configuration not stated)	>57	10.1%	0.5%	15.8µM*[single pt active]
SMILES	SmPrx2 inh	Anthrax LT inh	AmpC det inh	AmpC inh no det
CC12C=C(/C=C/CCc3ccco3)C(C)(C1)C(CCc1ccco1)CC2=O (configuration not stated)	.	-9.5%[8 µM]	.	.
CCOC(=O)CN1C(=O)c2ccccc2C1=O	>57	-12.1%	-0.8%	23.3%
O=C(Nc1ccc2c(c1)OCCO2)c1ccco1	>57	10µM*	8.8%	3.1%
Cc1ccc(C(=N)c2ccccc2Cc2cccc3ccccc23)c2ccccc12	>57	2.51µM*	-1.7%[5.75 µM]	2.4%[5.75 µM]
CCOC(=O)N1CCN(c2c(Nc3cc(C)[nH]n3)c(=O)c2=O)CC1	?	-4.8%	12.3%	2.51µM*[single pt active]
COc1cccc(NC2SC(=O)N(c3ccccc3)C2=O)c1 (configuration not stated)	>57	-17.9%	7.7%	3.98µM*[single pt active]
Cc1cccc(NS(=O)(=O)c2cc(C(=O)OCC(=O)Nc3cc(C)on3)ccc2C)c1	>57	-23.8%	-0.4%	?
COc1ccc(NC(=O)[C@H](CCS(C)(=O)=O)N2Cc3ccccc3C2=O)c(OC)c1	>57	7.3%	15.5%	3.98µM*[single pt active]
COc1ccc(N2C(=O)CC(Sc3ncn[nH]3)C2=O)c(OC)c1 (configuration not stated)	.	12.6µM*	-1.5%	78.6%
N#Cc1ccc(CN2CC[C@@]3(CCCN(S(=O)(=O)c4ccccc4)C3)C2)cc1	>57	?	0.0%	46.1%
Oc1cc(Cl)cc(Cl)c1	.	-4.4%	5.3%	0.1%
NCOC(=O)Cc1ccc(Br)cc1	>57	-3.1%[8 µM]	-9.0%[5.75 µM]	7.4%[5.75 µM]
COCCCNC(=O)c1ccc(Cn2c(=O)[nH]c3ccccc3c2=O)cc1	>57	?	14.3%	3.98µM*[single pt active]
O=C(Nc1nc(-c2cccs2)cs1)c1ccc(Cl)s1	>57	10µM*	12.3%	?
COc1ccc(Br)cc1C1CC(=O)N2CN(Cc3ccccc3)CSC2=C1C#N (configuration not stated)	>57	?	9.5%	2µM*
O=C(CSc1nnc(CNc2ccccc2)o1)N1CCc2ccccc21	>57	0.9%	-0.4%	15.8µM*[single pt active]
O=S(=O)(c1ccccc1)N1CCC2(CCCN(Cc3ccncc3)C2)CC1	>57	?	-2.8%	72.0%
CCCC[C@@H]1C[C@H]1C(NP(=O)(c1ccccc1)c1ccccc1)c1ccc(Cl)cc1 (some centres not stated)	>57	-21.7%	-5.5%	21.2%
CC1=C(C(=O)NC(C)C)C2(CCC(C)CC2)OC1=O (configuration not stated)	>57	-5.7%	19.3%	3.98µM*[single pt active]
Brc1ccc(-c2noc(CCc3ccccc3)n2)o1	>57	?	10.2%	3.98µM*[single pt active]
COc1ccc2c(c1)CCc1c(C(=O)NCc3ccc(F)cc3)noc1-2	>57	?	10.3%	3.98µM*[single pt active]
O=C(O)[C@H]1[C@H](C(=O)O)[C@H](C(=O)O)C[C@@H]1C(=O)O	>57	?	-4.1%[5.75 µM]	0.1%[5.75 µM]
CCn1c2ccccc2c2cc(CN3CCN(C(=O)c4ccco4)CC3)ccc21	.	?	-5.6%	148.4%
COc1ccc(-n2c(Cc3cc(=O)[nH]c(=O)[nH]3)nnc2SCc2ccccc2)cc1	>57	3.4%	9.5%	3.98µM*[single pt active]
Cc1nonc1NC(=O)CSc1nc(C2CCCCC2)nc2ccccc12	>57	?	-2.2%	-12.9%
O=C(c1cc(C(F)(F)F)cc(C(F)(F)F)c1)N1CCC2(CC1)CN(Cc1ccncc1)C2	>57	?	-3.4%	74.3%
Cc1nc(NCc2ccccc2)c2nc(-c3ccccc3)n(CCN(C)C)c2n1	.	-4.6%	13.6%	89.9%
